Test results: article PMC12136788
Where a chain is given by its changes, count along the chain named. Over roughly 24,000 sequences, “enrichment r” has its median near 0.99; the highest 2% begin near 3.7. Many of the other results were omitted from the sample, so the highest values are more common in it than they were.

T1: UNK ZnF1-3 (human, UniProt Q9C0B0 31-174)
T1 sequence: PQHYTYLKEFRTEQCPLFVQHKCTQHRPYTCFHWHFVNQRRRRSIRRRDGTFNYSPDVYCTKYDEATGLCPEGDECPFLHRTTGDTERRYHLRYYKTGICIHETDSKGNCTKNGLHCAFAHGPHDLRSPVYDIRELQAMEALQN

B1: chr3:100058692:100058693:+_ENSG00000114021_ENST00000480073|hu_mus|motif|central (ssRNA)
RNA: GGGAGUUCUACAGUCCGACGAUCAUAGUCAGGAAAGUAGGUUGUUCCAUAUGGAGAAUUGAAGCACUCAGGCAGAGAAACGGUGUUGGCACCUUGCUUUGCUGCCUCCCGCACUAGGCUACAAGCCCGGGUAAGGUUAUCUGACAACAGAGGAUUGAGCAUCA
B2: chr10:1038552:1038553:+_ENSG00000107937_ENST00000545048|hu_hu|FALSE|FALSE (ssRNA)
RNA: GGGAGUUCUACAGUCCGACGAUCCAUAGAACGGAUGAAUAUCAUCCAAUUUGGGGAAAUCUGUUAGAAUUUGUGAAAGUCUAUCAUGGUAAUUCUGUUGAGUAAAUUUGACUUUUCUCAUGUAAAAAUGUCUAAUGCGAUGUACAACAGAGGAUUGAGCAUCA
B3: chr9:91931296:91931297:+_ENSG00000123975_ENST00000314355|hu_hu|hu_hu_hu_mus_True|48_108 (ssRNA)
RNA: GGGAGUUCUACAGUCCGACGAUCAGAUUGACGAUCCCCAGCUGCACUUCAUUUUUGUUGUUCUUUUGGAAGAGGUCGUCUAAAGAGAAGAAUAUGUGGUUCUGGCUCAUGAAUCAUGUAAUGAACCCAUCCUAGACUCUGUUGCAACAGAGGAUUGAGCAUCA
B4: chr2:62103349:62103350:-_ENSG00000115484_ENST00000544079|hu_mus|motif|central (ssRNA)
RNA: GGGAGUUCUACAGUCCGACGAUCAAUAUAGGCUCUCUCCUCUCGAAGCACUCGAUCCAUCUGGGCAUAGUCAGAUACGGCGGUUUGAUUAUCCAUAUCUGUUUUAGGAGCAGAUAAGCAAAACUGAAUAAGCCCAAUCUUAGCCAACAGAGGAUUGAGCAUCA
B5: chr2:170668292:170668293:+_ENSG00000138385_ENST00000260956|hu_mus|motif|central (ssRNA)
RNA: GGGAGUUCUACAGUCCGACGAUCACCUAAUUCGCUUUUCUUUUUAAAAGCUUCUGAAGACAAAAAGCAGCUUAAAAUCGGACGGAGGAAUAAAAACACUGCUUACUAAAUAAACUACUUGUCUCUAGCACCAUUUUCUCUUUUCAACAGAGGAUUGAGCAUCA
B6: chr19:41288892:41288893:-_ENSMUSG00000025016_ENSMUST00000025989|mus_mus|motif|central (ssRNA)
RNA: GGGAGUUCUACAGUCCGACGAUCUGGAUGGAACUGAGAAAGCUGGUUAAUUUUAAGAUAAAUAAAUGAGGUUGAUCCAAACGGAGAUUAAGAUGACAGCAGAUAUAUUCCAUGCAGAAUUGAAUAGCUUUUAAUUUUGUUUUUCAACAGAGGAUUGAGCAUCA
B7: chr1:35650007:35650008:-_ENSG00000116560_ENST00000357214|hu_hu|motif|central (ssRNA)
RNA: GGGAGUUCUACAGUCCGACGAUCAUCCAUAAAAAGAUAGCUUUCUUACUAAAAUGCAAGAAUUUAAAAGAUUGGUAUCGGAACAAAAAAACAAAACAAACUGGAAUGAAAGCCUAAAUAUCACAUCUAAAAUCGGGGUUUUUUCAACAGAGGAUUGAGCAUCA
B8: 203424622_203424742_3669_3pUTR_ENSG00000204217_ENST00000374580|human|control|control (ssRNA)
RNA: GGGAGUUCUACAGUCCGACGAUCUUUUAUUUUUAAACAUCUUCUGCAUGUUUAAAUGAUGCAAAAAAUAAUUUCACUCCAUAGGCUUGAAAACAUUUCACAGACAGUUCAUUCCUAUAUCUUUAGACACCAUGGUUGUAGCAGCAACAGAGGAUUGAGCAUCA
B9: chr7:93623566:93623567:-_ENSG00000105829_ENST00000222547|hu_hu|FALSE|FALSE (ssRNA)
RNA: GGGAGUUCUACAGUCCGACGAUCGAACAAAUUCCAAAUUCACAAUUACAUGCAUCACCUCAGUUUAAUAAUCCAAUAAAUGAUAAAAAAGACAAAUAAAGAAAACAGCAUCAUAUAGCACAGCAGCUUUGUUUGGCUCCCUCUCAACAGAGGAUUGAGCAUCA
B10: chr20:57486015:57486016:+_ENSG00000087460_ENST00000306090|hu_mus|FALSE|FALSE (ssRNA)
RNA: GGGAGUUCUACAGUCCGACGAUCCCUUUUUUUUCUUUUUCUUCUGUAGGCCGCCUUAAGCUUACUAAAUUUGGAACAUCUAAGCAAGCUGAAGGGAAGAGGGGUUUUUCAGAAUCACUGGGGGAAAAAGGAAAGGUUGCGGUGCAACAGAGGAUUGAGCAUCA
B11: chr6:136599331:136599332:-_ENSG00000029363_ENST00000527536|hu_mus|motif|central (ssRNA)
RNA: GGGAGUUCUACAGUCCGACGAUCGGGGGCAUCUGAGCAUGAUGAACUCUGACUGGGUGGUGUAGCAAUAGGUGAAGGACGGUGAGGUGACCUUGGACUAUUAUCAUAAGCUGAAAGGCCAGGCCAAAUAUCACCAGAAGUAGCCAACAGAGGAUUGAGCAUCA
B12: chr15:40462788:40462789:+_ENSG00000156970_ENST00000287598|hu_mus|FALSE|FALSE (ssRNA)
RNA: GGGAGUUCUACAGUCCGACGAUCAAAGCGGGGGUCAUUAUAAUAGCGCGUCUCUCCUUGGAGUGCUUCUAUCGCUCUCUCCACUAACGCUGACAUGUUACUCUCUUUCCCCCCUUGAGGGUAGUUCUGUUCUGUCCAAUUAAUCAACAGAGGAUUGAGCAUCA
B13: chr2:128501614:128501615:-_ENSMUSG00000014355_ENSMUST00000014499|mus_mus|FALSE|FALSE (ssRNA)
RNA: GGGAGUUCUACAGUCCGACGAUCAGCCACAGGGGAUUCGCCUUUGGAGAGGCUUCUGAGAUGUGCUGUCAGGGAGCUGCUAGUAGUUGCAUUCUGCAGGGUCCCUGCCUGCUCAGGGAACUUUAAAACAGCAUUCUCUUCCUCCAACAGAGGAUUGAGCAUCA
B14: 52131286_52135943_886_CDS_ENSMUSG00000022637_ENSMUST00000114471|mouse|control|control (ssRNA)
RNA: GGGAGUUCUACAGUCCGACGAUCCGUGAGAAAUGCCAUGUAUCCCGGGUGAGUCACAGCCAAGAAGUUCCAAUUCCGUAAAAUAGAGCCCCAGGGCUGAAAUAGCCUGGUAAAAAUAUCAAAUUCAAACACUGAGAUGUAAUCCAACAGAGGAUUGAGCAUCA
B15: chr1:130485734:130485735:-_ENSMUSG00000045382_ENSMUST00000052172|mus_hu|FALSE|FALSE (ssRNA)
RNA: GGGAGUUCUACAGUCCGACGAUCGAUGAAGGAGUCGAUGCUGAUCCCAAUGUAGUAAGGCAGCCAACAGGCGAAGAAAGCCAGGAUGAGGAUGACUGUGGUCUUGAGGGCCUUGCGCUUCUGGUGGCCCUUGGAGUGUGACAGCAACAGAGGAUUGAGCAUCA
B16: chr20:61576232:61576233:+_ENSG00000101193_ENST00000266069|hu_hu|FALSE|FALSE (ssRNA)
RNA: GGGAGUUCUACAGUCCGACGAUCGGAUCCACCACGCAAGCGCAGGCGCUACUUGGGCUCCUCAAUCACACCCUUGCUGAGGUCUGUCAUUUUGGGAUAUUUUACUUUCUUCUGGUCCAGCUCGUUCUGAGCCCAAAGUAGUAGCAACAGAGGAUUGAGCAUCA
B17: chr17:60770872:60770873:+_ENSG00000011028_ENST00000303375|hu_hu|hu_hu_hu_mus_True|28_78 (ssRNA)
RNA: GGGAGUUCUACAGUCCGACGAUCUCUUUAAAAAAAAAAAAAAAAAGACAAACAAUAAUAAUGGCACUCGAGAAUCAAGAACUACAAUAGAGGGUCCGCUUUGAGUUGUCCAUGUUCUCGUCCUGCACUGGGACACGGGGACUGCAACAGAGGAUUGAGCAUCA
B18: chr17:60770872:60770873:+_ENSG00000011028_ENST00000303375|hu_hu|hu_hu_hu_mus_True|28_88 (ssRNA)
RNA: GGGAGUUCUACAGUCCGACGAUCUCUUUAAAAAAAAAAAAAAAAAGUUUAAAAACAAUAGCACAUUUCGAGAAUCAAGAACUACAAUAGAGGGUCCGCUUUGAGUUGUCCAUGUUCUCGUCCUGCACUGGGACACGGGGACUGCAACAGAGGAUUGAGCAUCA
B19: chr17:60770872:60770873:+_ENSG00000011028_ENST00000303375|hu_hu|hu_hu_hu_mus_True|1_78 (ssRNA)
RNA: GGGAGUUCUACAGUCCGACGAUCUCUUUAAAAAAAAAAAAAAAAAGACAAACAAUAAUAAUGGCACUCGAGAAUCAAGAACUACAAUAGAGGGUCCGCUUUGAGUUUUUGUUCACAUCGUCCUGCACUGGGACACGACCAGGACAACAGAGGAUUGAGCAUCA
B20: chr17:60770872:60770873:+_ENSG00000011028_ENST00000303375|hu_hu|hu_hu_hu_mus_True|78_88 (ssRNA)
RNA: GGGAGUUCUACAGUCCGACGAUCUCUUUAAAAAAAAAAAAAAAAAGUUUAAAAACAAUAAUGGCACUCGAGAAUCAAGAACUACAAUAGAGGGUCCGCUUUGAGUUUUUGUUCACAUCGUCCUGCACUGGGACACGGGGACUGCAACAGAGGAUUGAGCAUCA
B21: chr17:60770872:60770873:+_ENSG00000011028_ENST00000303375|hu_hu|hu_hu_hu_mus_True|58_78 (ssRNA)
RNA: B20 RNA with U47A, U48C, U49A, A52C, C55U, A77U, G78C, A86G
B22: chr17:60770872:60770873:+_ENSG00000011028_ENST00000303375|hu_hu|hu_hu_hu_mus_True|78_78 (ssRNA)
RNA: B20 RNA with U47A, U48C, U49A, A52C, C55U
B23: chr17:60770872:60770873:+_ENSG00000011028_ENST00000303375|hu_hu|hu_hu_hu_mus_True|8_78 (ssRNA)
RNA: GGGAGUUCUACAGUCCGACGAUCUCUUUAAAAAAAAAAAAAAAAAGACAAACAAUAAUAAUGGCACUCGAGAAUCAAGAACUACAAUAGAGGGUCCGCUUUGAGUUUUUGUUCACAUCGUCCUGCAACGCUGUCGCGGGACUGCAACAGAGGAUUGAGCAUCA

Target: T1, UNK ZnF1-3
Experiment: nsRBNS (natural sequence RNA bind-n-seq); RBNS binding buffer (assumed for nsRBNS): 25 mM Tris pH 7.5, 150 mM KCl, 3 mM MgCl2, 0.01% Triton X-100, 500 ug/ml BSA, 20 U/ml SUPERase-In, 4 C; UNK is unkempt and MSI1 is Musashi-1; names of the RNAs are library labels; protein concentration not given here; high values mean tight binding

Row | Binder | binding signal [enrichment R]
1 | B1 | 1.65
2 | B2 | 0.818
3 | B3 | 0.894
4 | B4 | 1.05
5 | B5 | 1.16
6 | B6 | 5.2
7 | B7 | 4.37
8 | B8 | 0.637
9 | B9 | 2.97
10 | B10 | 1.66
11 | B11 | 1.72
12 | B12 | 0.581
13 | B13 | 1.19
14 | B14 | 1.06
15 | B15 | 1.35
16 | B16 | 0.749
17 | B17 | 3.8
18 | B18 | 3.43
19 | B19 | 3.55
20 | B20 | 5.04
21 | B21 | 3.98
22 | B22 | 4.14
23 | B23 | 2.96
